Source: PubChem BioAssay
m-calpain inh = inhibitors of pig calpain II, primary screen, biochemical, fluorogenic peptide substrate, 1536-well; purified calpain II, 30 min; inhibition, % at 16 µM; 220,000 compounds, 0.37% hits; AID 1236, 2008;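 active = inhibition above about 50%, limit read from the data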
H9c2 TAG inh = inhibitors of triacylglycerol accumulation, primary screen, cell-based, uHTS, fluorescence, H9c2; inhibition, % at 12.5 µM; 230,000 compounds, 0.66% hits; AID 651582, 2012; H9c2 cells, Nile Red lipid (TAG) fluorescence; cells loaded with 200 µM oleic acid;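 active = pattern-corrected inhibition of lipid staining of at least 50% with the nuclear-stain viability signal not falling by more than 50%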
Cardio protect = cardioprotection against H2O2-induced cell death, primary screen, uHTS, H9c2 cells, ATPLite luminescence | AID 588492, 2011 | 360,000 compounds, 0.63% hits | protection from H2O2 cell death, % at 20 µM | H9c2 cardiomyocytes, H2O2 injury protection, 2 h;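 active = compounds giving at least 50% protection of heart cells from peroxide-induced death in the single-dose screen, raw or plate-pattern-corrected value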
beta cell repl = inducers of MIN6 beta-cell proliferation, primary screen, ATP luminescence, uHTS; MIN6 cells proliferation, ATPlite luminescence, 48 h; cells starved in 0.2% serum; 100% = growth in 10% serum; 330,000 compounds, 0.29% hits; AID 2380, 2010; proliferation, % at 10 µM;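 active = compounds whose signal lies at least 3.5 SD above the mean of all wells on their plate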
FAS TE block = FAS thioesterase domain inhibitors, primary screen, biochemical, fluorescence intensity, uHTS; 360,000 compounds, 0.67% hits; recombinant FAS-TE, OMFH fluorogenic substrate, fluorescence endpoint; inhibition, % at 15 µM; AID 602261, 2012;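 active = compounds whose normalised, plate-corrected inhibition of enzyme fluorescence in the single-dose primary screen is 50% or more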
Target sequence (P49327 whole entry, looked up, the tested form may be a part): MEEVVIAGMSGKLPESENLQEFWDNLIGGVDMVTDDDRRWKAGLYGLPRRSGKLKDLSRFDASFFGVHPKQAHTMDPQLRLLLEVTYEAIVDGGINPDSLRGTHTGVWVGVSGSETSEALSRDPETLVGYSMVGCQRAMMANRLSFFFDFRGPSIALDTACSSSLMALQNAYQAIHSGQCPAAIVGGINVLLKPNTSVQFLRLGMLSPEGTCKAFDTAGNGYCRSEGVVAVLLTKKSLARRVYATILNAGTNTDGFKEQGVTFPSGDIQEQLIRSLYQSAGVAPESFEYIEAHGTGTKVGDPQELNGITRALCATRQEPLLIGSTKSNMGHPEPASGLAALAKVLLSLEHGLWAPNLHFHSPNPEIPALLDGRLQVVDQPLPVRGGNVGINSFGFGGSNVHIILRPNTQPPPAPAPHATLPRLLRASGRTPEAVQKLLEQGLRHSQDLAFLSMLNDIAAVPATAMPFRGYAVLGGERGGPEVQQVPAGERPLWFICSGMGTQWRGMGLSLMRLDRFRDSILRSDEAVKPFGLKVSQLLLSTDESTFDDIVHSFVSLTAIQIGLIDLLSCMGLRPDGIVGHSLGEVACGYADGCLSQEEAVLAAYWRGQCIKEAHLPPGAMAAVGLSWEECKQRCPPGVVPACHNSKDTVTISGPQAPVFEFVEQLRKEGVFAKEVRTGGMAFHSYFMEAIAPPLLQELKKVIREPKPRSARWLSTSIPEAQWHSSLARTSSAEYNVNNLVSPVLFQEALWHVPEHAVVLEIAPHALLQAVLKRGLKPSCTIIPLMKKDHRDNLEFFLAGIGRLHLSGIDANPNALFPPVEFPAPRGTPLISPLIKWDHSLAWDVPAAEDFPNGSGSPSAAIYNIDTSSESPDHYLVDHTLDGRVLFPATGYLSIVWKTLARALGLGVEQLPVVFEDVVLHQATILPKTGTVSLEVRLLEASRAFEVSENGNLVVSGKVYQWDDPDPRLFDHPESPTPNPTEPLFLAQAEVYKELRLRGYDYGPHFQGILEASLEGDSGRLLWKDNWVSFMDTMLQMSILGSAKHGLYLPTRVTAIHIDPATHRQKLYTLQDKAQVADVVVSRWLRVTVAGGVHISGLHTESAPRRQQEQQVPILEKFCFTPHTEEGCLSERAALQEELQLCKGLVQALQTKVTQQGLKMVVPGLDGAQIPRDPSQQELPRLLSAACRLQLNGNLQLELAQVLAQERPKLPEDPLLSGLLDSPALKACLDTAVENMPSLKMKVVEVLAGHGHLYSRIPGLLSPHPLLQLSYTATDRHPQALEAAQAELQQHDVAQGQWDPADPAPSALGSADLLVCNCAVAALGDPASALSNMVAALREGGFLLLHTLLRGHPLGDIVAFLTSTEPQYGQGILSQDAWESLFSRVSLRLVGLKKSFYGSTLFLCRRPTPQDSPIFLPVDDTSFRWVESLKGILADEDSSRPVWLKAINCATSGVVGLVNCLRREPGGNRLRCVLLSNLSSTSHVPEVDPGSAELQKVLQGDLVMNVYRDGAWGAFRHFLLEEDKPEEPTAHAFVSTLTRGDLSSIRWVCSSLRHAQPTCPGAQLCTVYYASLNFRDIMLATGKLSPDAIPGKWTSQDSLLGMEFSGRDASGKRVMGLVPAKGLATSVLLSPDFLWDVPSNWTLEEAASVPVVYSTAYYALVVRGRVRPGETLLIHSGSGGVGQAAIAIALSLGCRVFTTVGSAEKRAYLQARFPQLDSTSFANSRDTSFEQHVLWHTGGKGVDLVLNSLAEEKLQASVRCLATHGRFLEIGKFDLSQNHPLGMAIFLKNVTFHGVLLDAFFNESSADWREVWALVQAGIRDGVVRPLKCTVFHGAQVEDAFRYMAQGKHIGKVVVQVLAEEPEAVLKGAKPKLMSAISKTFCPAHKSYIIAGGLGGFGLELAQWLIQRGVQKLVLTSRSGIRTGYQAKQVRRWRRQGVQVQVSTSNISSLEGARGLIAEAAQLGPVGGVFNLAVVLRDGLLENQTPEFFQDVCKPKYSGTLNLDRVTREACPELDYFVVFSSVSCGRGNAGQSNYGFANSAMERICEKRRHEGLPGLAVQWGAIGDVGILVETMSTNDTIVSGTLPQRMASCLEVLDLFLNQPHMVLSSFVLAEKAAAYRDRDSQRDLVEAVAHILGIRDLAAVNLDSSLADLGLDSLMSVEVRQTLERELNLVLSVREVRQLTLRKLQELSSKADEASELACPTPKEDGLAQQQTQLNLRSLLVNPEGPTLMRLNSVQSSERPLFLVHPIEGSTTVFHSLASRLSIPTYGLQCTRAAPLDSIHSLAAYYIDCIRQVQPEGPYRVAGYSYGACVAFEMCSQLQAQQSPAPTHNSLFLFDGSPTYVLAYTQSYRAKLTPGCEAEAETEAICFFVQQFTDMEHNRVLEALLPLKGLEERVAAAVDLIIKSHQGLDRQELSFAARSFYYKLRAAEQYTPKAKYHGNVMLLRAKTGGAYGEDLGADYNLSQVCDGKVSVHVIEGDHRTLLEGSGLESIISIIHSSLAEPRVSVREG
aDG glyco up = activators of alpha-DG glycosylation, primary screen, uHTS, Pro5-aDG cells, AlphaScreen; activation, % at 10 µM; AID 624168, 2012; 360,000 compounds, 0.22% hits; alpha-DG glycosylation AlphaScreen (IIH6); 0% Pro5, 100% B10-LARGE cell signal;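 active = activation of at least 8% versus controls, or a plate z-score of at least 8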;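 note: Pro5 are CHO cells carrying HIG-tagged alpha-DG that lacks glycosylation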
TAG conf = triacylglycerol accumulation inhibitors, retest, confirmation, cell-based, single concentration, Nile Red fluorescence, H9c2. shares compounds with H9c2 TAG inh. H9c2 lipid accumulation; cells loaded with 200 µM oleic acid. 990 compounds, 71% hits. inhibition, % at 12.5 µM. AID 651629, 2012;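 active = mean inhibition across replicates of 40% or more; inactive = mean inhibition below 40%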
Each line names hits and unclear results; the compound was inactive in the other large screens (follow-up assays come after a bar, where shown). Shown are actives, neighbours in structure and some others; about 2.3% of the full set was active somewhere.

COc1cc(C(=O)NC(C)C2CC3CCC2C3)ccc1OC(F)F (centres undefined)	none (no result: m-calpain inh)
CN=c1sc(C(=O)Nc2ccccc2)c(C)n1C	none
NC(N)=Nc1ccc(C=C2C=Cc3ccccc32)cc1	H9c2 TAG inh 60 (no result: m-calpain inh, beta cell repl) | TAG conf 61
O=S(=O)(c1ccccc1)c1cc(O)ccc1O	none
Cc1cc(C)c2nc(N3CCC(C(=O)NCCCN4CCCCC4)CC3)sc2c1	H9c2 TAG inh 60 | TAG conf inactive
COc1ccc(CCNC(=O)CCNC(=O)c2ccc([N+](=O)[O-])cc2)cc1	none (no result: m-calpain inh, H9c2 TAG inh)
Cc1ccc(C(=O)NCCOc2ccc(Cl)cc2)cc1	none (no result: m-calpain inh, H9c2 TAG inh)
O=[N+]([O-])c1ccc(-n2nnnc2CN2CCOCC2)cc1	none
CC(C)(C)NC(=O)C(c1ccc(-c2ccccc2)cc1)N(C[C@H]1CC[C@@H]([C@@H]2CC[C@H](CO)O2)O1)C(=O)c1ccc(-c2ccccc2)cc1 (some centres undefined)	H9c2 TAG inh 59.7 (no result: m-calpain inh, beta cell repl) | TAG conf 67.2
O=C(Nc1cccnc1)c1cccc(-c2cc3ccccc3oc2=O)c1	none
Cc1ccc(N(Cc2cc3ccc(C)cc3[nH]c2=O)S(=O)(=O)c2ccccc2)cc1	none (no result: m-calpain inh, H9c2 TAG inh)
CCOc1ccccc1N1CCN(S(=O)(=O)c2ccc3c4c(cccc24)C(=O)N3)CC1	H9c2 TAG inh 52 | TAG conf inactive
COc1ccc2c(c1)[nH]c1c(=O)n(/N=C/C3C(C)C=C(C)CC3C)c(=O)[nH]c12 (centres undefined)	H9c2 TAG inh 85 | TAG conf inactive
CCOc1ccccc1N1CCN(CC(=O)Nc2ccccc2C(=O)NC2CC2)CC1	none (no result: m-calpain inh)
O=C1NC(Cc2ccc(O)cc2)c2nc3ccc(Cl)cc3c(=O)n2-c2cc3ccccc3cc21 (centres undefined)	H9c2 TAG inh 64 (no result: m-calpain inh, beta cell repl) | TAG conf 60
CCCCCCCC(=O)Nc1cc(C(=O)NCCC)ccc1N1CCC2(CC1)CC(c1cccc(Br)c1)=NO2	H9c2 TAG inh 70 (no result: m-calpain inh) | TAG conf 61
CCOC(=O)c1c(C)[nH]c(-c2csc(N)n2)c1C	H9c2 TAG inh 64 (no result: beta cell repl) | TAG conf inactive
CC(=O)Nc1ccc(S(=O)(=O)NC2CC3CCC2C3)cc1 (centres undefined)	none (no result: m-calpain inh, H9c2 TAG inh)
Cc1cc(C(O)c2ncc(-c3ccccc3)[nH]2)ccc1F (centres undefined)	none (no result: m-calpain inh, beta cell repl)
C#CCN(C[C@H]1[C@H](OC(=O)NCC2CCCCC2)[C@H](OC(=O)NCC2CCCCC2)C[C@@H](C(=O)OC)[C@H]1C(=O)OC)S(=O)(=O)c1ccc(C)cc1	H9c2 TAG inh 82 (no result: m-calpain inh, beta cell repl) | TAG conf 89
Cc1cccc2sc(NC(=O)CN(C)S(=O)(=O)c3ccc(Br)s3)nc12	H9c2 TAG inh 52 | TAG conf inactive
COc1ccc(CN(C)C(=O)Cn2cnc3c(NCc4ccccc4)ncnc32)cc1OC	none (no result: m-calpain inh, beta cell repl)
COc1ccc(-c2cn3cc(Cl)ccc3n2)cc1OC	none (no result: H9c2 TAG inh)
Nc1cccc(C(=O)c2ccccc2C(=O)O)c1	none (no result: m-calpain inh, beta cell repl)
Cc1ccc(NC(=O)COc2cccc(-n3cnnn3)c2)cc1S(=O)(=O)N1CCOCC1	none (no result: m-calpain inh)
Cc1cc(F)ccc1C(O)c1ncc(-c2ccccc2C(F)(F)F)[nH]1 (centres undefined)	none (no result: m-calpain inh, beta cell repl)
CCOC(=O)C1=C(C)N(C[C@@H]2CC[C@@H](Cc3ccc(-c4ccccc4)cc3)O2)C(=O)NC1c1cccc2ccccc12 (some centres undefined)	H9c2 TAG inh 78 (no result: m-calpain inh, beta cell repl) | TAG conf 78
CC(C)(C)OC(=O)N(CCc1ccccc1)Cc1ccccc1OCc1cccc(NC(=O)/C=C/c2ccccc2)c1	H9c2 TAG inh 53 (no result: m-calpain inh, beta cell repl) | TAG conf 43
CCOC(=O)c1c(CSC(=N)N)n(-c2ccccc2)c2cc(Br)c(OC(C)=O)cc12	H9c2 TAG inh 62 | TAG conf 68
CCc1nn2c(N3CCOCC3)cc(C)nc2c1-c1ccc(F)cc1	H9c2 TAG inh 70 | TAG conf 64
CC1(C(=O)NCCC#N)CCN1C(=O)C1(c2ccccc2)CC1 (centres undefined)	none (no result: m-calpain inh, beta cell repl)
COc1ccc(CNC(=O)c2ccc(N3CCC4(CC3)CC(c3ccc(Cl)cc3)=NO4)c(NC(=O)Cc3ccc(F)cc3)c2)cc1	H9c2 TAG inh 60 (no result: m-calpain inh) | TAG conf 44
COc1ccc(-c2noc(CNC(=O)c3ccoc3C)n2)cc1OC	none (no result: m-calpain inh, H9c2 TAG inh)
CCC1SC2=NC(C)=C(C(=O)OCC(C)C)C(/C=C/c3ccccc3OC)N2C1=O (centres undefined)	H9c2 TAG inh 71.9 | TAG conf inactive
CC1CCCC(NC(=O)COC(=O)CCC(=O)c2ccc(F)cc2)C1C (centres undefined)	none (no result: m-calpain inh)
CCOC(=O)[C@H]1[C@H]2COc3ccc(Cl)cc3[C@@H]2N2C(=O)c3cc(Cl)ccc3NC(=O)[C@@]12C	H9c2 TAG inh 50.5 (no result: m-calpain inh) | TAG conf 53.2
O=C(COC(=O)C1=COCCO1)NCc1ccc(Cl)cc1Cl	H9c2 TAG inh 66.0 (no result: m-calpain inh, beta cell repl) | TAG conf inactive
CCOC(=O)c1cc(-c2ccccc2)sc1NC(=O)COC(=O)c1cccc(S(N)(=O)=O)c1	H9c2 TAG inh 78 | TAG conf 68
O=C(/C=C/Sc1ccc(C(F)(F)F)cn1)c1ccccc1	H9c2 TAG inh 50 | TAG conf 45
Cc1cccc(Nc2nc(NCc3ccco3)nc(N3CCOCC3)n2)c1	H9c2 TAG inh 86 | TAG conf 83
Cc1ccc(Cl)cc1N1CCN(C(c2cccnc2)c2nnnn2C2CCCCC2)CC1 (centres undefined)	none (no result: H9c2 TAG inh)
COc1ccc(CNC(=O)CC[C@H]2O[C@@H](n3ccc(=O)[nH]c3=O)[C@H](O)[C@@H]2O)cc1	none (no result: m-calpain inh, H9c2 TAG inh, beta cell repl)
Brc1csc(C=Nc2ccc3c(c2)OCCOCCOCCOCCO3)c1	none (no result: H9c2 TAG inh)
O=[N+]([O-])c1ccc(Nc2nc(NC3CCCCC3)nc(N3CCCC3)n2)cc1	H9c2 TAG inh 61 | TAG conf 82
